Assays:
Details in all cases: concentration: 1 μM,replicates: in singlicate; n = 1
[1] = tested on: FYN
[2] = tested on: GAK
[3] = tested on: T1, GCN2(Kin.Dom.2,S808G)
T1 construct: gene EIF2AK4

[4] = tested on: GRK1
[5] = tested on: T2, GRK2
T2 construct: gene ADRBK1

[6] = tested on: T3, GRK3
T3 construct: gene ADRBK2

[7] = tested on: GRK4
[8] = tested on: GRK7
[9] = tested on: GSK3A
[10] = tested on: GSK3B
[11] = tested on: T4, HASPIN
T4 construct: gene GSG2

[12] = tested on: HCK
[13] = tested on: HIPK1
[14] = tested on: HIPK2
[15] = tested on: HIPK3
[16] = tested on: HIPK4
[17] = tested on: HPK1
[18] = tested on: HUNK
[19] = tested on: ICK
[20] = tested on: IGF1R
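Further: KINOMEscan kinase panel screen.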

| SMILES | %Inh [1] [%] | %Inh [2] [%] | %Inh [3] [%] | %Inh [4] [%] | %Inh [5] [%] | %Inh [6] [%] | %Inh [7] [%] | %Inh [8] [%] | %Inh [9] [%] | %Inh [10] [%] | %Inh [11] [%] | %Inh [12] [%] | %Inh [13] [%] | %Inh [14] [%] | %Inh [15] [%] | %Inh [16] [%] | %Inh [17] [%] | %Inh [18] [%] | %Inh [19] [%] | %Inh [20] [%] |
| --- | --- | --- | --- | --- | --- | --- | --- | --- | --- | --- | --- | --- | --- | --- | --- | --- | --- | --- | --- | --- |
| C[C@@H]1CNc2c(sc3ccc4nc(-c5ccncc5)ccc4c23)C(=O)N1 | 0 | 13 | 0 | 34 | 18 | 0 | 2 | 29 | 0 | 3 | 70 | 21 | 37 | 3 | 4 | 0 | 0 | 7 | 0 | 0 |
| COc1cc2nccc(Nc3ccc(Oc4ccccc4)cc3)c2cc1OC.Cl [GI261656] | 86 | 0 | 5 | 0 | 0 | 24 | 0 | 0 | 6 | 13 | 29 | 97.6 | 0 | 0 | 11 | 0 | 2 | 9 | 0 | 0 |
| CS(=O)(=O)c1cccc(CNc2nc(Nc3ccc4c(c3)[C@@H]3C[C@@H]4CNC3=O)ncc2C(F)(F)F)c1 | 0 | 26 | 57 | 28 | 0 | 0 | 27 | 0 | 74 | 0 | 0 | 0 | 60 | 34 | 7 | 33 | 86 | 0 | 0 | 89 |
| O=c1[nH]cc(-c2ccc(O)cc2)c2sc(-c3ccncc3)cc12 [GSK1033723] | 21 | 16 | 6 | 0 | 0 | 0 | 0 | 0 | 63 | 22 | 88 | 0 | 67 | 72 | 90.1 | 22 | 44 | 0 | 0 | 0 |
| CC(C(=O)NC1CCN(c2ccnc(Nc3ccc(F)cc3)n2)C1)c1ccc(Cl)cc1 (stereo not shown) [GSK1379713] | 14 | 0 | 0 | 0 | 0 | 0 | 12 | 0 | 0 | 0 | 30 | 0 | 0 | 6 | 0 | 0 | 49 | 0 | 0 | 0 |
| CCn1c(-c2nonc2N)nc2cncc(CNC3CCNCC3)c21.Cl [SB-747651] | 43 | 19 | 6 | 5 | 0 | 59 | 0 | 0 | 37 | 24 | 73 | 0 | 0 | 0 | 48 | 0 | 35 | 0 | 16 | 13 |
| CC(=O)Nc1nc2cnc(Nc3cc(NC(=O)c4cccc(CC(C)(C)C#N)c4)ccc3C)nc2s1 | 0 | 9 | 0 | 0 | 15 | 0 | 0 | 44 | 0 | 2 | 0 | 32 | 29 | 10 | 6 | 13 | 0 | 2 | 44 | 9 |
| COc1cccc(CNC(=O)NC2CCN(c3ccnc(Nc4cc(OC)c(OC)c(OC)c4)n3)C2)c1 (stereo not shown) [GSK1379765] | 12 | 0 | 0 | 0 | 0 | 19 | 74 | 0 | 0 | 7 | 11 | 12 | 0 | 34 | 36 | 0 | 38 | 0 | 13 | 0 |

From PMC5540273 (PLoS ONE, 2017)
